# Screening data (PubChem)
# The list is not random: actives were taken first. Their share in the collection is about 3.4%.
# MITF primary: blocks human microphthalmia-associated transcription factor; AID 1259374; inhibition, % at 2.6 µM; AlphaScreen MITF homodimerization, bead proximity signal; O75030; 650,000 tested, 0.91% active; in the data active = inhibition above about 50%;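 note: 0% = vehicle wells with protein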
# FBW7 activator: human FBW7 E3 ligase activation, primary screen; Q969H0; AlphaScreen FBW7–phospho-cyclin E peptide binding, activator screen; normalized activity (activation), % at 26.1 µM; 650,000 tested, 0.13% active; AID 1259310; in the data active = normalized activity above about 1.9%;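 note: purified mutant Fbw7 with reduced substrate affinity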
# Target sequence (Q969H0 whole entry, looked up): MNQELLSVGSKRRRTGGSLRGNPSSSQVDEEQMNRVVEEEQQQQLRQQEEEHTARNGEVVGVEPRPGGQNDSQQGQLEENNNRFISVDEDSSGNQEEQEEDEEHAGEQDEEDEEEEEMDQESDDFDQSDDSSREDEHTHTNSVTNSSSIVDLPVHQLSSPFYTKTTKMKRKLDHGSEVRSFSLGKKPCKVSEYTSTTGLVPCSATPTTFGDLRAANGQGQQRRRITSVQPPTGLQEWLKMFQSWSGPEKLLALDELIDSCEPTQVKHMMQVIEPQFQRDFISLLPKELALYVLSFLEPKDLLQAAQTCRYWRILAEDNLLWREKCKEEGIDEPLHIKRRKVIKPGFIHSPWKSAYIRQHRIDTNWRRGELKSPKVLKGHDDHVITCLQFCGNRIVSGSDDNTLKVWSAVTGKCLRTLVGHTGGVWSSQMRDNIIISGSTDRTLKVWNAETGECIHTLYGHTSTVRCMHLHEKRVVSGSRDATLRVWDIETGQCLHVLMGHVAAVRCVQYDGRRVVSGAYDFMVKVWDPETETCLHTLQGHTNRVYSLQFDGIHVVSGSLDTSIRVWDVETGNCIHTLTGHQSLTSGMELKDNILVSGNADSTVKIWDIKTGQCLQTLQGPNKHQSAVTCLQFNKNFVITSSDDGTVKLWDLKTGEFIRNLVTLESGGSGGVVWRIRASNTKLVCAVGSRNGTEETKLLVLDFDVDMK
# TEAD-YAP inh: TEAD-YAP interaction inhibition | HEK-TIYL cells, TEAD-Gal4/YAP UAS-luciferase luminescence | inhibition, % at 9.12 µM | 640,000 tested, 1.4% active | AID 1259422; in the data active = inhibition above about 32%;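 note: 0% = median of test compound wells and 100% = reference inhibitor wells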
# GPR151 activ: human GPR151 activation | Q8TDV0 | 650,000 tested, 1% active | activation, % at 11.2 µM | PathHunter beta-arrestin GPR151 cells, luminescence; in the data active = activation above about 4.9%;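 note: 0% = median of compound wells and 100% = cells with positive control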
# MITF confirm: confirmation of human MITF inhibitors; AID 1259372; AlphaScreen MITF homodimerization, biotin/His-MITF beads; shares compounds with MITF primary; inhibition, % at 2.6 µM; 4,700 tested, 16% active;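 active = inhibition above a cutoff derived from the DMSO control wells, cut at about 28% in these data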;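 note: 0% = MITF dimer wells with DMSO only; inhibitors lower the bead chemiluminescence by keeping MITF from dimerizing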
# AS interf DR: optically interferes with AlphaScreen signal in dose response; shares compounds with MITF primary; AlphaScreen optical interference counterscreen, cell-free; IC50, µM; 480 tested, 6% active; call rule not given here
# AlphaScreen intf2: AlphaScreen optical interference, counter-screen. shares compounds with MITF primary. LysRS AlphaScreen counterscreen, signal interference, triplicate. inhibition, % at 2.6 µM. 4,700 tested, 7.6% active. AID 1259376;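 active = inhibition above a cutoff derived from the DMSO control wells, cut at about 30% in these data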
# Starred values were filed as active, the others as inactive; / = no result given; ! = repeats disagree.
SMILES,MITF primary,FBW7 activator,TEAD-YAP inh,GPR151 activ,MITF confirm,AlphaScreen intf2,others
COc1cc(Nc2nc(N3CCC(N4CCOCC4)CC3)nc3c2ncn3-c2ccsc2)cc(OC)c1OC,6,0,5,1,/,/,
CCC(=O)NC(=S)NNC(=O)c1ccccc1O,63*,-1,-10,-2,13,69*,
O=c1c(Oc2ccc(Cl)cc2)coc2cc(O)ccc12,12,0,-4,2,/,/,
CCOC(=O)CCCCC(=O)c1[nH]c(=O)n(C)c1C,106*,-2,0,1,95*,80*,
CC1=C/C(=N\N=C2\NC(=O)C(CC(=O)Nc3ccc(C(=O)O)cc3)S2)CC(C)(C)C1 (configuration not stated),68*,0,-2,-2,72*,13,AS interf DR=>6.5
COC(=O)c1c(NC(=O)c2ccc(S(=O)(=O)N3CCCC(C)C3)cc2)sc2c1CCN(C(C)C)C2 (configuration not stated),-15,0,0,1,/,/,
COc1cc(OC)cc(C(=O)N2CCN(Cc3cccc(Br)c3)CC2)c1,41,0,5,-2,/,/,
CC(C)(C)n1nnnc1C(c1ccc2ncccc2c1)N1CCOCC1 (configuration not stated),54*,0,-28,0,9,5,
COc1cccc(CN2CCN(Cc3ccco3)CC2)c1,76*,0,-9,-1,14,20,
N#CC1(C#N)[C@H](c2cccnc2)[C@@H](C(=O)c2ccccc2)N2c3ccc(Cl)cc3C=C[C@@H]21,11,0,-4,1,/,/,
O=C(O)c1cc(-c2ccc(O)cc2)nc2n[nH]c(-c3ccccc3)c12,0,0,0,-3,/,/,
O=C(NNC(=O)c1cc(-c2ccco2)nc2ccccc12)NC1CCCCC1,87*,-1,3,5,91*,2,AS interf DR=>6.5
COc1cccc(C(=O)N2CCN(Cc3cccc(Cl)c3)CC2)c1,52*,0,13,0,50*,18,
O=C(CNC(=O)c1ccccc1)OCc1ccc([N+](=O)[O-])cc1,-2,0,-1,2,/,/,
Cc1cccc(CN2CCN(CC3CC4C=CC3C4)CC2)c1 (configuration not stated),57*,0,-10,-2,7,19,
CCN1CCN(CC(=O)N/N=C/c2ccc(Cl)cc2)CC1,46,1,10,0,/,/,
c1cn2c(-c3ccc4[nH]ccc4c3)cnc2c(Nc2ccc3[nH]ccc3c2)n1,-11,0,0,2,/,/,
COC(=O)c1c(OC2CCCC2)cc(=O)n2c1CCN(C(=O)CCc1cccnc1)CC2,-1,0,3,0,/,/,
O=C(c1cccc(Cl)c1)N1CCN(Cc2ccccc2F)CC1,59*,0,6,2,7,7,
C/C(=N\Nc1ccc(S(=O)(=O)O)cc1)c1ccc([N+](=O)[O-])o1,60*,0,-2,0,40*,2,AS interf DR=>6.5
CS(=O)(=O)c1ccc(C(=O)OC2CCOC2=O)cc1 (configuration not stated),7,0,7,-2,/,/,
O=C(CC(NCc1ccccn1)C(=O)O)Nc1ccc(Oc2ccccc2)cc1 (configuration not stated),90*,0,2,2,95*,100*,
O=C(O)c1ccc2nc(N3CCCCC3)sc2c1,0,0,-19,-6,/,/,
CN(CCOc1ccccc1)Cc1nc2ccc(Cl)cc2n1CCO,78*,0,-1,0,18,17,
CCOc1ccc(CNC(=O)CN2C(=O)C(CC)Sc3ccccc32)cc1OC (configuration not stated),51*,0,9,0,17,8,
SMILES,MITF primary,FBW7 activator,TEAD-YAP inh,GPR151 activ,MITF confirm,AlphaScreen intf2,others
O=C1OC(/C=C/c2cccc(Cl)c2Cl)=NC/1=C\c1ccccc1Cl,-9,0,-5,-1,/,/,
CC1CCCCC1N1CCN(Cc2ccco2)CC1 (configuration not stated),69*,0,5,-1,-3,5,
Fc1ccccc1OCCN1CCOCC1,45,0,6,1,/,/,
COc1cccc(CN2CCN(C(=O)c3cccc(Cl)c3)CC2)c1,58*,0,0,0,11,15,
CCOC(=O)N1CCN(c2c(NC3CCCCCCC3)c(=O)c2=O)CC1,3,0,2,3,/,/,
CC(C)[C@@H](CO)Nc1ccc2ncc(-c3ccccc3)n2n1,4,1,28,1,/,/,
CC(=O)c1ccc(OCC(O)CN(C)CCC#N)cc1 (configuration not stated),66*,0,-3,1,4,4,
CCOC(=O)c1cc2c(c(CSc3nc4ccccc4c(=O)n3CCc3ccccc3)c1)OCOC2,69*,0,-5,1,-11,-9,
Cc1ccc(SCCNC(=O)CN(c2cccc([N+](=O)[O-])c2)S(C)(=O)=O)cc1,12,0,11,0,/,/,
